Assay results as given in PubChem BioAssay.
For part of these data: Potency and affinity values are given separately. Activity calls are given as the source filed them.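 Rule for the calls, unless noted: active = earlier screen potentiator hit that boosts the TRPC4 ion channel at some dose, with a dose response; inactive = no potentiation, no dose response, or not a prior hit.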

Columns and labels:
[1] = test system: TRPC4 beta (transient receptor potential cation channel C4), mouse; test: activators of mouse TRPC4 channel, confirmation, cell-based, Fluo4 calcium, HEK293 TRPC4beta/mu-opioid, duplicates, 10 µM (AID 2426;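 active = fluorescence ratio normalized to control raised more than 50% in primary screen plus both repeat runs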); conditions: Fluo4 calcium fluorescence, at 10 µM; stronger effect = higher value
[2] = test system: transient receptor potential cation channel C4 beta (TRPC4), mouse; test: activators of mouse TRPC4 channel, confirmation, cell-based, second round, Fluo4, HEK293 TRPC4beta/mu-opioid, 1 µM (AID 2461;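 active = primary screen active and over 50% activation in each of two duplicate runs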); conditions: Fluo4 calcium fluorescence, at 1 µM; stronger effect = higher value
[3] = test system: TRPC4 (transient receptor potential cation channel C4 beta), mouse; test: positive allosteric modulators of mouse TRPC4, confirmation, cell-based, second round, Fluo-4, HEK293 TRPC4beta/mu-opioid, 1 µM (AID 2554;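 active = primary screen hit whose fluorescence ratio, in both repeats, exceeds the weak agonist control mean by 3 SD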); conditions: DAMGO EC20, Fluo-4 calcium flux, at 1 µM; stronger effect = higher value
[4] = test system: TRPC4 beta (transient receptor potential cation channel C4), mouse; test: positive allosteric modulators of mouse TRPC4, confirmation, cell-based, Fluo-4, HEK293 TRPC4beta/mu-opioid (AID 2555;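 active = primary screen hit whose calcium fluorescence ratio, in both repeats, exceeds the weak agonist control mean by 3 SD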); conditions: DAMGO EC20, Fluo-4 calcium flux, at 10 µM; stronger effect = higher value
[5] = target: Short transient receptor potential channel 4 (Mus musculus) (UniProt Q9QUQ5); test: inhibitors of mouse TRPC4 channel, confirmation, cell-based, Fluo4, HEK293 TRPC4beta/mu-opioid (AID 2636;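 active = calcium signal cut by more than 3 SD below the full-agonist control yet still positive, in both repeats and the earlier primary screen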); conditions: DAMGO, Fluo4 calcium flux, at 10 µM; stronger effect = higher value
Short transient receptor potential channel 4 (Mus musculus), sequence (Q9QUQ5 whole entry, looked up): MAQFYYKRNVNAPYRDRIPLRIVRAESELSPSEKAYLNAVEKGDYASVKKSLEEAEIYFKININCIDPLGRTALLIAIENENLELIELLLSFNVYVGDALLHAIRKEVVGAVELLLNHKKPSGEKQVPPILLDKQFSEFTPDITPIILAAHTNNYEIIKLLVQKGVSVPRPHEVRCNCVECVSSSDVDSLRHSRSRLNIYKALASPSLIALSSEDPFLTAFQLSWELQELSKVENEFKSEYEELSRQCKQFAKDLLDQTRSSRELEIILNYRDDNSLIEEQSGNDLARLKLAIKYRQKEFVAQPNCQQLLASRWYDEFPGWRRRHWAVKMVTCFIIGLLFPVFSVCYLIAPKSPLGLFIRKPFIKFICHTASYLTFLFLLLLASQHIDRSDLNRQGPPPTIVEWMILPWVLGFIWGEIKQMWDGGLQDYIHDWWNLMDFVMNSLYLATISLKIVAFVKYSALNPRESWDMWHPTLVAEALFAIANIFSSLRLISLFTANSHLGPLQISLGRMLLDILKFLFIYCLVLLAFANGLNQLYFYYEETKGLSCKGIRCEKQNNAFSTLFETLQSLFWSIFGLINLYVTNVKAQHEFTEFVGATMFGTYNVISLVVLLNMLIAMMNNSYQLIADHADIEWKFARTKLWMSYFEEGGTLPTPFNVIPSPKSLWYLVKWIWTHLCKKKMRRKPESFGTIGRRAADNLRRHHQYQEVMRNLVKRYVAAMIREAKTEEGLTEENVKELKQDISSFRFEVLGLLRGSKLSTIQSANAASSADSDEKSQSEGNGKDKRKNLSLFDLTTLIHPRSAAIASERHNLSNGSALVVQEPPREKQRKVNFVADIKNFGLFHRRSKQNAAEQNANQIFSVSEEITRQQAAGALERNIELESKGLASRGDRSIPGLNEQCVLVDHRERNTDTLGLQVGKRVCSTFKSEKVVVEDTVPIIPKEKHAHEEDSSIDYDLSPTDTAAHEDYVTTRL

[6] = target: Short transient receptor potential channel 4 (Mus musculus) (UniProt Q9QUQ5); test: inhibitors of mouse TRPC4 channel, confirmation, cell-based, second round, Fluo4, HEK293 TRPC4beta/mu-opioid, 1 µM (AID 2637;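 active = calcium signal ratio cut to more than 3 SD under the fully stimulated control mean yet still positive, in both repeats and the primary screen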); conditions: Fluo4 calcium flux, DAMGO, at 1 µM; stronger effect = higher value
[7] = target: Short transient receptor potential channel 4 (Mus musculus) (UniProt Q9QUQ5); test: mouse TRPC4 channel activators, dose response, cell-based, HEK293 TRPC4/mu-opioid, Fluo-4 calcium (AID 434937;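 active = primary screen activator hit with a dose response curve and TRPC4 channel activation at any tested dose; inactive = no activation, no dose response, or not a primary hit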)
[8] = target: Short transient receptor potential channel 4 (Mus musculus) (UniProt Q9QUQ5); test: TRPC4 positive allosteric modulators, dose response, cell-based, HEK293 TRPC4/mu-opioid, Fluo-4 calcium, EC20 DAMGO (AID 434941);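 note: calcium entry triggered by an EC20 dose of DAMGO at the co-expressed mu-opioid receptor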
[9] = target: Short transient receptor potential channel 4 (Mus musculus) (UniProt Q9QUQ5); test: mouse TRPC4 channel inhibitors, dose response, cell-based, HEK293 TRPC4/mu-opioid, Fluo-4 calcium (AID 434942;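 active = primary screen inhibitor hit that blocks the TRPC4 channel at some tested dose, yielding a dose curve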)
[10] = target: Short transient receptor potential channel 6 (Mus musculus) (UniProt Q61143); test: inhibition of mouse TRPC6 channel, confirmation, selectivity assay for TRPC4 inhibitor project, cell-based, HEK293, membrane potential dye, duplicate (AID 434948;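 active = active in primary screen and both duplicates, each dropping signal beyond three positive-control SD with fluorescence still positive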); conditions: HEK293 TRPC6, membrane potential dye fluorescence, at 10 µM, stimulated with maximal-effect acetylcholine; stronger effect = higher value
Short transient receptor potential channel 6 (Mus musculus), sequence (Q61143 whole entry, looked up): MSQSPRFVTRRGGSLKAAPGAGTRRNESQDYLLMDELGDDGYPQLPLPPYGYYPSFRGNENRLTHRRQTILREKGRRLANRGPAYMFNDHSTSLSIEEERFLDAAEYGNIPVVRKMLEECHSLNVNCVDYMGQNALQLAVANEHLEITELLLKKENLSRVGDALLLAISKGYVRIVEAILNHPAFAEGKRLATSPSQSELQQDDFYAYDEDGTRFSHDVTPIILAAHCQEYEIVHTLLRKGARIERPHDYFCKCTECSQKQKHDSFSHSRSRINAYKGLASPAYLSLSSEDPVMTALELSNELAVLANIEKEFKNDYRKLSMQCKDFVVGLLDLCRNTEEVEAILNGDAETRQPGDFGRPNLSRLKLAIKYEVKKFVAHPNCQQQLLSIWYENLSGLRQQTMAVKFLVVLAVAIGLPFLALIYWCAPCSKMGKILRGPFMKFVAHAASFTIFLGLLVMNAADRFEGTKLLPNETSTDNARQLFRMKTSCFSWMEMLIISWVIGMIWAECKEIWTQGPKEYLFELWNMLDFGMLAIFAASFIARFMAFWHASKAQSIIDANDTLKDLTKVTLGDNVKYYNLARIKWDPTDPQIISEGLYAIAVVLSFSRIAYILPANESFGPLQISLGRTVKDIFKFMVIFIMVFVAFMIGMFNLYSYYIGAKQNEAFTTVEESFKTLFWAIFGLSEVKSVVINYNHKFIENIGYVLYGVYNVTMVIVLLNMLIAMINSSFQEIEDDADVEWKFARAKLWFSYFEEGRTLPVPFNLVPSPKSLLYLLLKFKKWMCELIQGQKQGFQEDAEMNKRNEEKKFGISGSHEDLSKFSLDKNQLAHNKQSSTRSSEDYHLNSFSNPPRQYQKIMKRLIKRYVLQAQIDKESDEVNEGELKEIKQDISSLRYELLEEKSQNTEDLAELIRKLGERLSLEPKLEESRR

[11] = target: Short transient receptor potential channel 6 (Mus musculus) (UniProt Q61143); test: activation of mouse TRPC6 channel, confirmation, selectivity assay for TRPC4 activator project, cell-based, HEK293, membrane potential dye, duplicate (AID 434950;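 active = membrane potential signal rise above negative control mean plus 3 SD in both duplicates, also active in the earlier TRPC4 screen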); conditions: HEK293 TRPC6, membrane potential fluorescence, at 10 µM; stronger effect = higher value
[12] = target: Short transient receptor potential channel 6 (Mus musculus) (UniProt Q61143); test: TRPC6 potentiation by TRPC4 potentiator hits, confirmation, selectivity assay for TRPC4 potentiator project, HEK293 cells, membrane potential dye, duplicate (AID 434952;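 active = compound raising the membrane signal above positive-control mean plus 3 SD in both repeats, and a primary screen hit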); conditions: HEK293 TRPC6, membrane potential dye fluorescence, at 10 µM, maximal acetylcholine added after compound; stronger effect = higher value
[13] = target: Short transient receptor potential channel 4 (Mus musculus) (UniProt Q9QUQ5); test: calcium flux activators in TRPC4/5HT1a cells, counter-screen for TRPC4 activator project, cell-based, second counter screen, HEK293 TRPC4/5HT1a, Fluo-4 (AID 434977;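 active = calcium signal rise above buffer-control mean plus 5 SD in both duplicates, and also a hit in the primary screen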;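 for activation: plate controls were assay buffer for no effect and maximal serotonin response for full effect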); conditions: Fluo-4 calcium flux, at 10 µM; stronger effect = higher value
[14] = calcium flux inhibitors in TRPC4/5HT1a cells, confirmation, counter-screen for TRPC4 inhibitor project, cell-based, second counter screen, HEK293 TRPC4/5HT1a, Fluo-4 (AID 434978;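 active = primary screen active whose calcium signal fell more than 3 SD beyond the full-serotonin control mean in both duplicate plates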;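 note: serotonin given first at submaximal then at maximal dose after compound preincubation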); conditions: Fluo-4 calcium flux, at 10 µM, serotonin added to trigger calcium flux; stronger effect = higher value
[15] = test system: TRPC4 (mouse), co-expressed with 5HT1a in HEK293; test: calcium flux potentiators in TRPC4/5HT1a cells, confirmation, counter-screen for TRPC4 potentiator project, cell-based, second counter screen, HEK293 TRPC4/5HT1a, Fluo-4 (AID 434979;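 active = signal rise over 3 SD above mean of control wells given weak agonist, in both repeats and first screen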); conditions: Fluo-4 calcium flux, at 10 µM, serotonin added at its EC20 dose; stronger effect = higher value
[16] = calcium flux activation in mu-opioid HEK293 cells, confirmation, counter-screen for TRPC4 activator project, cell-based, HEK293 mu-opioid receptor line (AID 449723;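 active = hit in primary screen, with calcium signal over 5 SD above buffer well mean in both duplicates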;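 note: counter screen cells carry the mu-opioid receptor alone and lack TRPC4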); conditions: Fluo-4 calcium fluorescence, at 10 µM; stronger effect = higher value
[17] = calcium flux enhancement in mu-opioid HEK293 cells, confirmation, counter-screen for TRPC4 allosteric potentiator project, cell-based, HEK293 mu-opioid receptor line (AID 449724;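 active = calcium signal rise more than 3 SD above the low-dose agonist control mean, in both duplicate plates and the primary screen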); conditions: Fluo-4 calcium flux, at 10 µM, compound added before EC20 DAMGO stimulus; stronger effect = higher value

Cc1ccccc1-n1c(=O)c2c(n3cnnc13)-c1ccccc1CC21CCCCC1
outcome [1]: inactive
outcome [2]: inactive
outcome [3]: inactive
outcome [4]: inactive
outcome [5]: inactive
outcome [6]: inactive
outcome [7]: inactive
outcome [8]: inactive
outcome [9]: inactive
outcome [10]: inactive
outcome [11]: inactive
outcome [12]: inactive
outcome [13]: inactive
outcome [14]: inactive
potentiation [15]: 10.5% (active)
outcome [16]: inactive
outcome [17]: inactive

Cc1[nH]n2c(=O)c3c(nc2c1-c1ccccc1)CCC3
outcome [1]: inactive
outcome [2]: inactive
outcome [3]: inactive
outcome [4]: inactive
inhibition [5]: 76% (active)
outcome [6]: inactive
outcome [7]: inactive
outcome [8]: inactive
outcome [9]: inactive
outcome [10]: inactive
outcome [11]: inactive
outcome [12]: inactive
outcome [13]: inactive
outcome [14]: inactive
outcome [15]: inactive
outcome [16]: inactive
outcome [17]: inactive

Clc1ccc(N=C2SCC3CCCCN23)cc1 (stereo not given)
outcome [1]: inactive
outcome [2]: inactive
outcome [3]: inactive
potentiation [4]: 10% (active)
outcome [5]: inactive
outcome [6]: inactive
outcome [7]: inactive
outcome [8]: inactive
outcome [9]: inactive
outcome [10]: inactive
outcome [11]: inactive
outcome [12]: inactive
outcome [13]: inactive
outcome [14]: inactive
potentiation [15]: 35.2% (active)
outcome [16]: inactive
outcome [17]: inactive

O=C(O)c1nn(CC(=O)N2CCN(c3ncc(C(F)(F)F)cc3Cl)CC2)c(=O)c2ccccc12
outcome [1]: inactive
outcome [2]: inactive
outcome [3]: inactive
outcome [4]: inactive
outcome [5]: inactive
outcome [6]: inactive
outcome [7]: inactive
outcome [8]: inactive
outcome [9]: inactive
outcome [10]: inactive
outcome [11]: inactive
outcome [12]: inactive
outcome [13]: inactive
outcome [14]: inactive
outcome [15]: inactive
outcome [16]: inactive
outcome [17]: inactive

CCOC(=O)c1sc2nc(CC(=O)OC)nc(NCc3ccc(F)cc3)c2c1C
outcome [1]: inactive
outcome [2]: inactive
outcome [3]: inactive
outcome [4]: inactive
outcome [5]: inactive
outcome [6]: inactive
outcome [7]: inactive
outcome [8]: inactive
outcome [9]: inactive
outcome [10]: inactive
outcome [11]: inactive
outcome [12]: inactive
outcome [13]: inactive
outcome [14]: inactive
outcome [15]: inactive
outcome [16]: inactive
outcome [17]: inactive

OCCN(CCO)c1ncnc2c1sc1nc(N3CCOCC3)c3c(c12)CCCC3
outcome [1]: inactive
outcome [2]: inactive
outcome [3]: inactive
potentiation [4]: 10% (active)
outcome [5]: inactive
outcome [6]: inactive
outcome [7]: inactive
outcome [8]: inactive
outcome [9]: inactive
outcome [10]: inactive
outcome [11]: inactive
outcome [12]: inactive
outcome [13]: inactive
outcome [14]: inactive
potentiation [15]: 27.8% (active)
outcome [16]: inactive
outcome [17]: inactive

O=[N+]([O-])c1c(Nc2cccc(O)c2)cc(Cl)c2nonc12
outcome [1]: inactive
outcome [2]: inactive
outcome [3]: inactive
outcome [4]: inactive
outcome [5]: inactive
outcome [6]: inactive
outcome [7]: inactive
outcome [8]: inactive
outcome [9]: inactive
outcome [10]: inactive
outcome [11]: inactive
outcome [12]: inactive
outcome [13]: inactive
outcome [14]: inactive
outcome [15]: inactive
outcome [16]: inactive
outcome [17]: inactive

CC(C)C(=O)N1CCN(c2ccccc2NC(=O)c2ccco2)CC1
outcome [1]: inactive
outcome [2]: inactive
outcome [3]: inactive
outcome [4]: inactive
inhibition [5]: 84% (active)
outcome [6]: inactive
outcome [7]: inactive
outcome [8]: inactive
outcome [9]: inactive
outcome [10]: inactive
outcome [11]: inactive
outcome [12]: inactive
outcome [13]: inactive
outcome [14]: inactive
outcome [15]: inactive
outcome [16]: inactive
outcome [17]: inactive

CCOc1cc(S(=O)(=O)N2CCN(C(=O)c3ccco3)CC2)ccc1F
outcome [1]: inactive
outcome [2]: inactive
outcome [3]: inactive
potentiation [4]: 12% (active)
outcome [5]: inactive
outcome [6]: inactive
outcome [7]: inactive
outcome [8]: inactive
outcome [9]: inactive
outcome [10]: inactive
outcome [11]: inactive
outcome [12]: inactive
outcome [13]: inactive
outcome [14]: inactive
potentiation [15]: 32% (active)
outcome [16]: inactive
outcome [17]: inactive

O=C1Cc2ccccc2Sc2c(OCCN3CCCCC3)cccc21
outcome [1]: inactive
outcome [2]: inactive
outcome [3]: inactive
outcome [4]: inactive
outcome [5]: inactive
outcome [6]: inactive
outcome [7]: inactive
outcome [8]: inactive
outcome [9]: inactive
outcome [10]: inactive
outcome [11]: inactive
outcome [12]: inactive
outcome [13]: inactive
outcome [14]: inactive
outcome [15]: inactive
outcome [16]: inactive
outcome [17]: inactive

CCCN(CCC)CCCNC(=O)c1cc2c(=O)n(C)c3ccccc3c2n1C
outcome [1]: inactive
outcome [2]: inactive
potentiation [3]: 23% (active)
outcome [4]: inactive
outcome [5]: inactive
outcome [6]: inactive
outcome [7]: inactive
outcome [8]: inactive
outcome [9]: inactive
outcome [10]: inactive
outcome [11]: inactive
outcome [12]: inactive
activation [13]: 6.09% (active)
outcome [14]: inactive
potentiation [15]: 23.1% (active)
outcome [16]: inactive
outcome [17]: inactive

Cc1cc(S(=O)(=O)N2CCC(N3CCCCC3)CC2)ccc1-n1cnnn1
outcome [1]: inactive
outcome [2]: inactive
potentiation [3]: 11% (active)
potentiation [4]: 11% (active)
outcome [5]: inactive
outcome [6]: inactive
outcome [7]: inactive
outcome [8]: inactive
outcome [9]: inactive
outcome [10]: inactive
outcome [11]: inactive
outcome [12]: inactive
outcome [13]: inactive
outcome [14]: inactive
potentiation [15]: 19.1% (active)
outcome [16]: inactive
outcome [17]: inactive

CCN(CC(=O)NCc1ccc(Cl)cc1)CC(=O)NC1(C#N)CCCC1
outcome [1]: inactive
outcome [2]: inactive
outcome [3]: inactive
outcome [4]: inactive
outcome [5]: inactive
outcome [6]: inactive
outcome [7]: inactive
outcome [8]: inactive
outcome [9]: inactive
outcome [10]: inactive
outcome [11]: inactive
outcome [12]: inactive
outcome [13]: inactive
outcome [14]: inactive
outcome [15]: inactive
outcome [16]: inactive
outcome [17]: inactive

Cc1c(N2C(=O)/C(=C\C3CC=CCC3)SC2=S)c(=O)n(-c2ccccc2)n1C (stereo not given)
outcome [1]: inactive
outcome [2]: inactive
outcome [3]: inactive
outcome [4]: inactive
outcome [5]: inactive
outcome [6]: inactive
outcome [7]: inactive
outcome [8]: inactive
outcome [9]: inactive
outcome [10]: inactive
outcome [11]: inactive
outcome [12]: inactive
outcome [13]: inactive
outcome [14]: inactive
outcome [15]: inactive
outcome [16]: inactive
outcome [17]: inactive

Cc1cc(Nc2ccc3c(c2)OCCO3)c2cc(Cl)ccc2n1
outcome [1]: inactive
outcome [2]: inactive
outcome [3]: inactive
outcome [4]: inactive
outcome [5]: inactive
outcome [6]: inactive
outcome [7]: inactive
outcome [8]: inactive
outcome [9]: inactive
outcome [10]: inactive
outcome [11]: inactive
outcome [12]: inactive
outcome [13]: inactive
outcome [14]: inactive
outcome [15]: inactive
outcome [16]: inactive
outcome [17]: inactive
